In ChEMBL document CHEMBL4513216, “Probing the Open Global Health Chemical Diversity Library for Multistage-Active Starting Points for Next-Generation Antimalarials” (ACS Infect Dis, 2020) one finds INHIBITION data, which are given here for 54 compounds.

SMILES strings stand for the structures. Hit rate of the full screen: of about 69,000 compounds, about 8,600 (12%) showed an effect of 50% or more. Only a selection was taken, and strong results are over-represented in it overall.

This experiment deals with Plasmodium berghei. Nature of the experiment: Screen against P. berghei liver stage (PbLuc), transformed with Luciferase, at 10uM. The experiment is classed as functional, HepG2. Conditions: tested at 10 uM.
Take `COc1ccc(CN2CCC3(CC2)CCN(c2cnn(C)c2)C3=O)cc1`: the INHIBITION came out at 43.9%.

With `CCc1cnc(N)nc1NCc1ccc(OC)c(OC)c1`, the INHIBITION was 44%.

Turning to `C=C(C)COc1ccccc1C(=O)N1CCC(C(=O)NCC)C1` (centres undefined), the INHIBITION is on record as 48.5%.

For `O=C(O)c1c(NC2CCC2)ncc2c1CCN(C1CCOC1)C2` (centres undefined), the INHIBITION was 11.3%.

With `CCc1nc(C2CCCN(C(=O)c3ccccc3Cl)C2)no1` (centres undefined), the INHIBITION came out at 42%.

As for `CCS(=O)(=O)N1CCC2(CC(=O)N(c3cnn(C)c3)C2)C1` (centres undefined), the INHIBITION came to -13.7%.

`Cc1ccc(-n2ncc(C(=O)NC3CCCCC3)c2N)cc1`: the INHIBITION is 66.5%.

Regarding `CC(C)c1noc(OCC(=O)N2CCCCC2C)n1` (centres undefined), the INHIBITION stood at -24.9%.

Consider `Cc1cc(OCC(=O)N2CCCC(c3nccs3)C2)no1` (centres undefined), for which the INHIBITION worked out at -19.6%.

In the case of `O=C(NCCCNC(=O)c1cccc(O)c1)NCc1ccccc1F`, the INHIBITION is given as -1.58%.

Regarding `Cc1ccc(C(=O)N2CCC3(CC2)NC(=O)CC3c2ccccc2)cn1` (centres undefined), the INHIBITION is listed as -16.2%.

Regarding `Cc1cccc(-n2c(C)cc(C(=O)NS(C)(=O)=O)c2C)c1`, the INHIBITION was 9.14%.

Take `COCc1nc(CNC2CCCC(C)(C)C2)no1` (centres undefined): the INHIBITION came to 25.1%.

Regarding `O=C1CCC(c2ccc(Cl)cc2)=NN1CN1CCSCC1`, the INHIBITION amounted to 6.34%.

In the case of `COCCN1C(=O)[C@@H]2CC[C@H]1CN(C(=O)COc1ccc(F)c(Cl)c1)C2`, the INHIBITION worked out at -102%.

`CCOc1ccccc1CNC1CCCN(Cc2noc(C)n2)C1` (centres undefined): the INHIBITION is 21.5%.

In the case of `Cc1ccc(N2CCN(C(=O)CCc3n[nH]c(C)n3)CC2=O)cc1`, the INHIBITION is 2.7%.

Turning to `CCC(=O)N1CCC2(CC1)C(=O)N(C)CCN2Cc1csc(C)n1`, the INHIBITION is given as 13.6%.

For `CC(C)N(CCO)C(=O)c1cc(COc2ccc3c(c2)CCCC3)on1`, the INHIBITION worked out at -15.6%.

As for `O=C1C[C@@H]2[C@H](CCN2Cc2ccco2)N1c1ccsc1`, the INHIBITION is 39.3%.

Consider `CNC(=O)c1cnc(/C=C/c2cc(OC)c(OC)c(OC)c2)s1`, for which the INHIBITION is given as 53.5%.

As for `O=C1CC(c2cccnc2)c2c(c(C(=O)O)cn2-c2ccc(Cl)cc2)N1` (centres undefined), the INHIBITION is reported as 20%.

Consider `CC(C)c1cc(COCCC(=O)O)no1`, for which the INHIBITION is listed as 44.1%.

As for `COCC(=O)N1CCO[C@]2(CCC[C@H]2COC)C1`, the INHIBITION worked out at 62.9%.

For `CCC(=O)c1ccc(OCC(=O)NC(C)c2nnn[nH]2)cc1` (centres undefined), the INHIBITION was -47.9%.

For `CN(C)C(=O)CN1CCC2(CCCN(Cc3cccs3)C2)C1=O` (centres undefined), the INHIBITION is recorded as 8.6%.

On to `Cc1ccc(NC(=O)NCCc2ccncc2C)c(N(C)C)n1`, for which the INHIBITION amounted to -0.554%.

For the compound `Brc1ccc(CNCc2nnc3n2CCCCC3)s1`, the INHIBITION turned out to be 21.8%.

For `O=C(CCN1C(=O)CCC1=O)Nc1ccc(Cl)cc1`, the INHIBITION is 67.2%.

Turning to `CC(O)CN1CCN(C(=O)c2cnn(-c3ccccc3Cl)c2)CC1` (centres undefined), the INHIBITION was 32%.

In the case of `CCc1nc(C)c(-c2nccn2CC2CCCCO2)[nH]1` (centres undefined), the INHIBITION is on record as -10.2%.

As for `CCN1CC2(CC1=O)CN(C(=O)c1cccs1)CCN(C(=O)N(C)C)C2` (centres undefined), the INHIBITION was determined as 71%.

Turning to `COc1ccc(C2=CCN(C(=O)C3CCS(=O)(=O)C3)CC2)cc1` (centres undefined), the INHIBITION was 59.4%.

For the compound `Cc1cc(-c2cnc(N3CCN(C)CC3)nc2C(C)C)on1`, the INHIBITION worked out at 47.95%.

Take `Nc1cc(N2CCOCC(Cc3ccc4[nH]ccc4c3)C2)ncn1` (centres undefined): the INHIBITION came to 66.5%.

As to `O=C(c1cnc2c(c1)CCC2)N1CCCC(CO)(CC2CC2)C1` (centres undefined), the INHIBITION is 68.4%.

Turning to `CC(C)CN1CCC2(Cc3ccccc3NC2=O)C1` (centres undefined), the INHIBITION was found to be 58.7%.

Regarding `O=C(c1cscn1)N1CCCC2(CCN2Cc2cccc(F)c2)C1` (centres undefined), the INHIBITION is recorded as 64.7%.

Consider `c1ccc(-c2nnc([C@H]3CCN(C4CCOCC4)C3)o2)cc1`, for which the INHIBITION is listed as 18.4%.

With `CCN(CC)Cc1cn2c(n1)CN(C(=O)c1cc(C)on1)CC2`, the INHIBITION is recorded as 38.1%.

As for `Cc1cc(Br)ccc1C(=O)Nc1c(C(N)=O)n[nH]c1C`, the INHIBITION is given as 3.87%.

As for `COCC(C)(NC(=O)c1cc(Cl)c(-n2cccc2)cc1OC)C(N)=O` (centres undefined), the INHIBITION is given as -35%.

Turning to `O=C(CCC1CCCO1)NCc1ccccc1Cn1cncn1` (centres undefined), the INHIBITION is recorded as 34.7%.

For the compound `Cc1csc(C2CCCCN2C(=O)c2cn[nH]c2C)n1` (centres undefined), the INHIBITION is listed as 11.6%.

Consider `CN1CC(c2ccccc2)CC12CCN(C(=O)c1ccc(Cl)cn1)CC2` (centres undefined), for which the INHIBITION was 28.5%.

Regarding `CN(C)c1ccccc1C(=O)N1CCCC(c2cccc(C(=O)O)c2)C1` (centres undefined), the INHIBITION turned out to be 33.4%.

`N#CCCCOc1cccnc1NC(=O)Cc1ccccc1F`: the INHIBITION is 65.2%.

Turning to `CSCC(CCO)NC(=O)Nc1ccc(C)cc1Br` (centres undefined), the INHIBITION is 36.8%.

Regarding `COc1ccccc1N1CCN(C(=O)CSC(C)C)C(C)C1` (centres undefined), the INHIBITION is given as 17.6%.

As for `Cc1n[nH]c(C)c1CCCNCc1cn(CCC(N)=O)c2ccccc12`, the INHIBITION came out at 66.7%.

As to `c1cnc(N2CCO[C@@H]3CN(Cc4ccoc4)C[C@@H]3C2)nc1`, the INHIBITION amounted to 33.5%.

As for `c1ccc(OCC2CC3(CCN(c4ncccn4)CC3)CO2)nc1` (centres undefined), the INHIBITION was found to be -34%.

For `CC(=O)N1CCN(c2ccnc(C)n2)CC(COc2ccccc2)C1` (centres undefined), the INHIBITION is given as 1.11%.

On to `CN(C)c1cc(CNC(=O)Nc2ccc(F)cc2)ccn1`, for which the INHIBITION worked out at 17.8%.
